The structures appear in SMILES notation. About 14,000 (4.5%) of roughly 310,000 compounds showed an effect of 50% or more. Effects have a minus sign here. The list comes from a sample in which strong results are over-represented; it also holds similar structures and randomly drawn compounds.
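Also: peak tail current of the secondary pulse compared with the same well before compound.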

Chain of human ether-à-go-go-related gene (hERG) potassium channel (Q12809 whole entry, looked up): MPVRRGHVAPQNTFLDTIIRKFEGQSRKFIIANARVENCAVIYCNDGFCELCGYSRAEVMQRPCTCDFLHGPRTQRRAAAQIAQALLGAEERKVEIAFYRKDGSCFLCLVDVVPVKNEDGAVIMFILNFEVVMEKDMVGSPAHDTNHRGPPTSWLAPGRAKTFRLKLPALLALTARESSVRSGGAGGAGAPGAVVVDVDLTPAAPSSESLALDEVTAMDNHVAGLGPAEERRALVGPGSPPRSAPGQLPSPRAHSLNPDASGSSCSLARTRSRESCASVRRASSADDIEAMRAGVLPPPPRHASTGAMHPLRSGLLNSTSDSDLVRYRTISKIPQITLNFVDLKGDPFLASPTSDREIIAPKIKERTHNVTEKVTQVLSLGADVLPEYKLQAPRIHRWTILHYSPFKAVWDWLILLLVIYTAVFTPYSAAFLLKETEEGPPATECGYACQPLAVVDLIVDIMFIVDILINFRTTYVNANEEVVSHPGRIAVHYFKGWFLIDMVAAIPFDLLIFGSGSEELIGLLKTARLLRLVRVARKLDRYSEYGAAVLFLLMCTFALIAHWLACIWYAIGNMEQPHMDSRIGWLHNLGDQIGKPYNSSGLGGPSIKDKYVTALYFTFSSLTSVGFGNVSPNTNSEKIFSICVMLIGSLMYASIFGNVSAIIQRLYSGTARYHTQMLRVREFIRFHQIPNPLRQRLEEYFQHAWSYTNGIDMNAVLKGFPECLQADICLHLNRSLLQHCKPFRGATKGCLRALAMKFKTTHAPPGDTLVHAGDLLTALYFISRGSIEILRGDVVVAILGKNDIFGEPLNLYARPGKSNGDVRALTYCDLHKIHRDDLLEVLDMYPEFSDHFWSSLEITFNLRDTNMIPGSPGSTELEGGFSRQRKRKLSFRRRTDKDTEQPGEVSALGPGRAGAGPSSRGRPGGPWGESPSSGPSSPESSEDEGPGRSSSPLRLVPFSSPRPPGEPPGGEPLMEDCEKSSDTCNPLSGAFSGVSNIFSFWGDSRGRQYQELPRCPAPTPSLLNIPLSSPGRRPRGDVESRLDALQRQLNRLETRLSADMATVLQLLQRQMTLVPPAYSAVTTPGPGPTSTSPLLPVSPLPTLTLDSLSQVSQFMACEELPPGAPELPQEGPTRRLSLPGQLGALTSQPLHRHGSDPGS

This assay has as its target human ether-à-go-go-related gene (hERG) potassium channel (human, UniProt Q12809). Nature of the assay: primary screen, population patch clamp on CHO cells stably expressing hERG; higher = less effect of the substance.
With `Cc1ccccc1Cn1c(CN2CCc3ccccc3C2)nc2c1c(=O)n(C)c(=O)n2C`, the “hERG current change (%, negative = inhibition) at 10uM” value was -15.9%.

Regarding `Cc1cc(OCc2nn[nH]n2)c2c3c(c(=O)oc2c1)CCC3`, the “hERG current change (%, negative = inhibition) at 10uM” value was 3.12%.

Regarding `O=C(NCc1cccs1)c1ccc(CS(=O)Cc2cccc(Cl)c2)o1` (stereo not drawn), the “hERG current change (%, negative = inhibition) at 10uM” value amounted to -39.6%.

Consider `COc1cc2c(cc1OC)CN(Cc1cc(=O)oc3cc(C)c(Cl)cc13)CC2`, for which the “hERG current change (%, negative = inhibition) at 10uM” value was -14.3%.

Turning to `C=CCn1c(SCC(=O)N2CCN(c3ccc(F)cc3)CC2)nnc1-c1ccco1`, the “hERG current change (%, negative = inhibition) at 10uM” value is recorded as -70.2%.

Turning to `Cc1cccc(N2CCN(S(=O)(=O)c3c(C(=O)N4CCCCC4)c(C)n(C)c3C)CC2)c1C`, the “hERG current change (%, negative = inhibition) at 10uM” value was -9.26%.

Turning to `COC(=O)c1c(C)[nH]c(C(=O)COc2ccc3ccc(=O)oc3c2)c1C`, the “hERG current change (%, negative = inhibition) at 10uM” value is 11.5%.

As to `COc1cccc(NC(=O)CSc2nc(C3CC3)nc3ccccc23)c1`, the “hERG current change (%, negative = inhibition) at 10uM” value is listed as 4.75%.

For the molecule `O=C(Nc1ccc(SC(F)F)cc1)C1CC(=O)N(Cc2ccccc2)C1` (stereo not drawn), the “hERG current change (%, negative = inhibition) at 10uM” value was -48%.

`COc1ccc(F)c(CN2CCC(n3nccc3NC(=O)CCCc3ccccc3)CC2)c1`: the “hERG current change (%, negative = inhibition) at 10uM” value is on record as -86.7%.

As for `Cc1cccc2[nH]c(CN(C)C(=O)CC3C(=O)NCCN3CC(C)(C)C)nc12` (stereo not drawn), the “hERG current change (%, negative = inhibition) at 10uM” value is 3.23%.

As to `CCCN1C(=O)C(O)(CC(=O)c2ccc3c(c2)OCCO3)c2ccccc21` (stereo not drawn), the “hERG current change (%, negative = inhibition) at 10uM” value came out at 7.24%.

As for `O=C(O)C(Nc1nc(C(F)(F)F)nc2ccccc12)c1ccccc1` (stereo not drawn), the “hERG current change (%, negative = inhibition) at 10uM” value is given as 26.2%.

In the case of `CCOc1cccc(/C=C(/C#N)c2nc3ccccc3[nH]2)c1OCC(=O)O`, the “hERG current change (%, negative = inhibition) at 10uM” value came out at 14.1%.

Regarding `O=C(CN1C(=O)NC2(CCCc3ccccc32)C1=O)N1CCN(C(=O)c2ccco2)CC1` (stereo not drawn), the “hERG current change (%, negative = inhibition) at 10uM” value is -34.3%.

For `Cc1nonc1NC(=O)CSc1nnc(-c2ccoc2C)n1-c1cccc(Cl)c1`, the “hERG current change (%, negative = inhibition) at 10uM” value is -77.9%.

On to `COc1ccc(C(=O)NCCC2=CCCCC2)cc1OC1CCN(C(C)C)CC1`, for which the “hERG current change (%, negative = inhibition) at 10uM” value is on record as -78.1%.

Consider `COc1cc(OC)cc(-c2nnc(SCc3c(F)cccc3Cl)o2)c1`, for which the “hERG current change (%, negative = inhibition) at 10uM” value is listed as 0.324%.

For the molecule `O=C(NC1CCN(Cc2cccc([N+](=O)[O-])c2)CC1)c1ccccc1`, the “hERG current change (%, negative = inhibition) at 10uM” value is reported as -53.7%.

Turning to `CSc1nnc2n(C)c3c(c(=O)n12)C1(CCCC1)Cc1ccccc1-3`, the “hERG current change (%, negative = inhibition) at 10uM” value was 2.33%.

As to `O=C(c1cc(Cl)cc(Cl)c1)N1CCC(=O)N(C(COCc2ccccc2)Cc2ccccc2)CC1` (stereo not drawn), the “hERG current change (%, negative = inhibition) at 10uM” value stood at -10%.

As to `CN(C)S(=O)(=O)c1ccc(N2CCCC2)c(C(=O)Nc2ccc(N3CCOCC3)cc2)c1`, the “hERG current change (%, negative = inhibition) at 10uM” value is recorded as -7.91%.

Regarding `CCOC(=O)c1c(NC(=O)CSc2nnc(-c3ccncc3)n2Cc2ccco2)sc(C)c1C`, the “hERG current change (%, negative = inhibition) at 10uM” value is given as -19.3%.

For `O=C(Nc1nncs1)Oc1ccccc1`, the “hERG current change (%, negative = inhibition) at 10uM” value is listed as 8.98%.

As for `Cc1ccc(NC(=O)C2CCN(S(=O)(=O)c3cccs3)CC2)cc1C`, the “hERG current change (%, negative = inhibition) at 10uM” value was determined as -31.1%.

Turning to `CN(C)CCCN(C(=O)c1cc(-c2cccs2)nc2ccccc12)c1nc2ccc(F)cc2s1.Cl`, the “hERG current change (%, negative = inhibition) at 10uM” value worked out at 5.59%.

As for `O=C1CCN(Cc2ccc([N+](=O)[O-])cc2)CCN1[C@H](CO)c1ccccc1`, the “hERG current change (%, negative = inhibition) at 10uM” value is -37.4%.

As for `O=C(C1CCCN(CCCc2ccccc2)C1)N1CCCCCC1.O=C(O)C(=O)O` (stereo not drawn), the “hERG current change (%, negative = inhibition) at 10uM” value came to -46.2%.

As to `COc1ccc(CC2(CO)CCN(Cc3cccn3-c3ccccn3)CC2)cc1`, the “hERG current change (%, negative = inhibition) at 10uM” value is recorded as -75.4%.

Take `COC(=O)C1CC(=O)N(Cc2ccccc2)C1` (stereo not drawn): the “hERG current change (%, negative = inhibition) at 10uM” value is 23.4%.

Regarding `O=C(C1CC(=O)N(c2ccc(F)cc2)C1)N1CCCCC1` (stereo not drawn), the “hERG current change (%, negative = inhibition) at 10uM” value is -0.378%.

`CN(C)S(=O)(=O)c1ccc(C(=O)N2CCN=C2SCc2ccccc2)cc1`: the “hERG current change (%, negative = inhibition) at 10uM” value is reported as 20.9%.

Regarding `O=C(CN1CCN(Cc2ccccc2)CC1)NC(=O)NC1CCCCC1`, the “hERG current change (%, negative = inhibition) at 10uM” value is given as -46.3%.

Take `COc1ccc(N(C2CSC2)S(=O)(=O)c2ccccc2)cc1`: the “hERG current change (%, negative = inhibition) at 10uM” value is reported as 8.52%.

`Cc1cc(Nc2cccc([N+](=O)[O-])c2)c2ccccc2n1`: the “hERG current change (%, negative = inhibition) at 10uM” value is -76.9%.

As for `CCOc1ncccc1C(=O)Nc1cc(S(=O)(=O)N2CCCCC2)ccc1OC`, the “hERG current change (%, negative = inhibition) at 10uM” value was found to be -8.23%.

Take `O=C(NCC1CCN(Cc2ccccc2F)CC1)Nc1cccc(Br)c1`: the “hERG current change (%, negative = inhibition) at 10uM” value is -43.2%.

On to `CCO[C@@H]1OC(C(=O)O)=C[C@H](C)[C@H]1CCCO`, for which the “hERG current change (%, negative = inhibition) at 10uM” value stood at 20.7%.

In the case of `O=C(CN1CCCC1)NCC(=O)Nc1ccc(F)cc1`, the “hERG current change (%, negative = inhibition) at 10uM” value is on record as 8.87%.

Turning to `O=[N+]([O-])c1ccc(OCCCCN2CCCCC2)cc1`, the “hERG current change (%, negative = inhibition) at 10uM” value is listed as -69.4%.

Regarding `O=C(Cn1ncc2c3ccccc3n(Cc3ccccc3)c2c1=O)NCCCN1CCOCC1`, the “hERG current change (%, negative = inhibition) at 10uM” value is reported as -45.2%.

On to `Cc1ccc(N(CC(=O)N/N=C/c2cccs2)S(C)(=O)=O)cc1`, for which the “hERG current change (%, negative = inhibition) at 10uM” value is recorded as -3.64%.

`O=C(CN1CCN(c2cccc(Cl)n2)CC1)N1CC(O)CO1` (stereo not drawn): the “hERG current change (%, negative = inhibition) at 10uM” value is 19.6%.

With `CCc1ccc2oc(=O)cc(CN3CCN(Cc4ccccc4)CC3)c2c1`, the “hERG current change (%, negative = inhibition) at 10uM” value was -46.3%.

As to `CN(N)N=Nc1nc2c([nH]1)c(=O)n(C)c(=O)n2C`, the “hERG current change (%, negative = inhibition) at 10uM” value is recorded as 0.0258%.

Source of the values: article PMC4336329 (PLoS ONE, 2015).
